Tau filament bind = binds recombinant human tau filaments | P10636 | recombinant tau filaments, thioflavin S fluorescence, 15 h; filaments grown with octadecylsulfate alongside compound | Potency, µM (top dose mostly 57.1 µM) | 71,000 tested, 2% active | AID 596;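 further: actives lower thioflavin S fluorescence by blocking filaments or displacing dye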
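ThS-based fibril read: tau 1 uM final, inducer ODS 30 uM final, 37 C for 15 h, ex 450/em 510 nm.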
ERK AVP inh = vasopressin-driven ERK pathway inhibition. HEK293-V1b, vasopressin-stimulated pERK AlphaScreen. Potency, µM (highest dose often 57.5 µM), usual class: inhibitors. AID 995. 72,000 tested, 0.99% active; further: nearly all actives have a fitted effect of over 55% in size
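V1b-HEK293 cells; cpd 30 min 37C; 25 nM vasopressin 5 min; lyse 10 min; AlphaScreen beads 5 hr RT. Normalized to DMSO basal and 25 nM vasopressin; AC50 by Hill fit.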
CRE Fsk mod = modulators of forskolin-stimulated CRE signaling in CHO cells; Potency, µM (top dose mostly 38.2 µM), usual class: activators; CHO CRE-bla reporter (cAMP response element driving beta-lactamase), forskolin EC10, beta-lactamase ratio; 71,000 tested, 2.5% active; active means well fitted activation curve with a large enough effect in the signal ratio, with a control signal flat, not every such curve was filed as active; inconclusive means small, poorly fitted or top-dose-only effect, or effect the other way, or a change in a side signal; the % refers to the signal ratio
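CRE-bla CHO cells stimulated with EC10 NKH 477 (water-soluble forskolin) and compound titrations, 3 h at 37C; beta-lactamase read with CCF4 after 2 h at room temperature. Activity from 460/530 nm emission ratio, AC50 values for positive or negative modulation.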
HEK293 cAMP cs = counter-screen for TSHR agonists: cAMP increase in parental HEK293 | parental HEK293 CNG cAMP sensor, membrane potential fluorescence | AID 938 | 73,000 tested, 2.5% active | Potency, µM (doses to about 57.1 µM), hits mostly activators; further: nearly all actives have a fitted effect of over 55% in size
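Parental HEK 293 cells stably expressing a cAMP-gated CNG channel were loaded with membrane potential dye containing 100 uM RO 20-1724 for 60 min. Compound added for 30 min; depolarization read as fluorescence intensity at 590 nm.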
TSHR agonist = TSH receptor (human) agonism; P16473; HEK293-CNG-TSHR cells (CNG channel as cAMP sensor), membrane potential dye, cAMP; Potency, µM (top dose mostly 57.1 µM), actives largely listed as activators; 73,000 tested, 0.48% active; AID 926; active means well fitted activation curve with a large enough effect in the main read-out, with a control signal flat, not every such curve was filed as active; inconclusive means small, poorly fitted or top-dose-only effect, or a change in a side signal; inactive means no such curve, though single readings can be large or run the other way; reference of the percent scale not stated here;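 further: the control signal comes from parental cells without the receptor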
Target sequence (P16473 whole entry, looked up): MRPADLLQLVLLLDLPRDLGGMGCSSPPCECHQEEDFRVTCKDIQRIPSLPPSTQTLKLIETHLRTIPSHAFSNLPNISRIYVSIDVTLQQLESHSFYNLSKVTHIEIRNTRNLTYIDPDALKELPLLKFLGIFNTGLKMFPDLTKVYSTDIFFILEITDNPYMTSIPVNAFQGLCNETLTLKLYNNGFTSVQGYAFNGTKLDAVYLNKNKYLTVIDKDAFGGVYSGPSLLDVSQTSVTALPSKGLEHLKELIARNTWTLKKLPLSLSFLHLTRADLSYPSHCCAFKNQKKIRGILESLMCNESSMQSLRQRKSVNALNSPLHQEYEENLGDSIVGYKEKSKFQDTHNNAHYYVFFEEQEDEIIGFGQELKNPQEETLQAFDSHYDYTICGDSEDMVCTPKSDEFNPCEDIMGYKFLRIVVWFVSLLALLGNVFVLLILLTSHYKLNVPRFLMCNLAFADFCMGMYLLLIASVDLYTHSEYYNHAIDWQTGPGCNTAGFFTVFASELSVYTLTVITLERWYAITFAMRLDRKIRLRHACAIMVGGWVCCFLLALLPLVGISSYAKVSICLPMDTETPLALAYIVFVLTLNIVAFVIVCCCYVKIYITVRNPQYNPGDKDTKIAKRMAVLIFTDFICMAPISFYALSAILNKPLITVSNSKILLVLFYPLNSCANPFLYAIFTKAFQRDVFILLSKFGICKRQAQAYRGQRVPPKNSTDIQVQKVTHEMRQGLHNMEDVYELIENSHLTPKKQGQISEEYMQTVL
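cAMP rise detected as CNG-channel membrane depolarization by fluorescent dye (emission 590 nm), 30 min after compound, following 60 min dye loading containing 100 uM RO 20-1724 at room temperature. Cells: TSHR/CNG HEK 293, with parental CNG HEK 293 as control.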
Each line names hits and unclear results; the compound was inactive in the other large screens; ! = a repeat was not active. Hits are enriched below; roughly 7.6% of the tested compounds scored in any of these assays. Unless noted, the call rests on the fitted dose curve; in most records, active means well fitted curve in the direction sought with a large enough effect; inconclusive means small, poorly fitted or top-dose-only effect, or another doubt; inactive means no such curve, though single readings can be large; an effect the other way counts as inactive or inconclusive.

O=c1cnc2cncnc2n1Cc1ccc(F)cc1	CRE Fsk mod 3.16µM, HEK293 cAMP cs inconclusive, TSHR agonist inconclusive
COc1ccc(C(=O)N2c3cc4c(cc3C(C)=CC2(C)C)OCO4)cc1	Tau filament bind 16µM, ERK AVP inh inconclusive, CRE Fsk mod inconclusive, TSHR agonist 16µM
Cc1ccc(S(=O)(=O)N[C@H]2COC(=O)[C@H](C)COC(=O)C/C=C\[C@H]2C)cc1	none (no result: Tau filament bind, CRE Fsk mod)
COC(=O)c1ccccc1NC(=O)CC#N	CRE Fsk mod inconclusive
CCCn1c(-c2ccc(F)cc2)nc2c(NC3CC4CCC(C3)N4C)nc(C)nc21 (stereo not given)	HEK293 cAMP cs inconclusive, TSHR agonist inconclusive
CCn1c2ccccc2c2nc3cc(S(=O)(=O)N4CCOCC4)ccc3nc21	Tau filament bind 25µM, CRE Fsk mod 2µM
c1ccc(OCc2nn3c(-c4ccncc4)nnc3s2)cc1	none
COc1cc(Cn2c(N)c(C#N)c3nc4ccccc4nc32)cc(OC)c1	CRE Fsk mod 12.6µM
COc1cccc(-c2cc(NCc3cccs3)ncn2)c1	ERK AVP inh 25.1µM, CRE Fsk mod inconclusive, HEK293 cAMP cs inconclusive, TSHR agonist inconclusive
N#Cc1nc(-c2ccco2)oc1N1CCCC1	CRE Fsk mod inconclusive
CN(C)CCCN1c2ccccc2Sc2ccc(Cl)cc21	Tau filament bind 5.01µM, ERK AVP inh inconclusive
O=C(C1CCCN(S(=O)(=O)c2ccccc2)C1)N1CCN(c2ncccn2)CC1 (stereo not given)	none
CC(=O)c1cccc(NC(=O)Nc2ccc3c(c2)N(C)C(=O)CS3)c1	Tau filament bind 16µM, ERK AVP inh 10µM
O=C(CSc1nnc(-c2cccs2)n1CC1CCCO1)c1cc2ccccc2o1 (stereo not given)	Tau filament bind 16µM, HEK293 cAMP cs inconclusive, TSHR agonist inconclusive
COc1cc2c(cc1OC)-c1nnc(C)n1C(C)(C)C2	none (no result: Tau filament bind, ERK AVP inh, CRE Fsk mod)
COc1ccc(C2C(C#N)=C(N)OC3=C2C(=O)CC(C)(C)C3)c(OC)c1OC (stereo not given)	CRE Fsk mod inconclusive
O=C(c1cc(C(F)(F)F)cc(C(F)(F)F)c1)N1CCC2(CC1)CCN(c1ccccn1)CC2	HEK293 cAMP cs 16µM, TSHR agonist inconclusive
COc1ccc(N2CCn3c2nc2c3c(=O)n(CCCc3ccccc3)c(=O)n2C)c(OC)c1	ERK AVP inh 12.6µM
O=C1c2ccccc2C(Nc2ccc(F)c(Cl)c2)N1Cc1ccco1 (stereo not given)	Tau filament bind 12.6µM, ERK AVP inh inconclusive, CRE Fsk mod inconclusive (no result: TSHR agonist)
Cc1cccc(N2CCN(C(=O)CSCc3c(C)noc3C)CC2)c1C	ERK AVP inh 25.1µM, CRE Fsk mod inconclusive, HEK293 cAMP cs inconclusive, TSHR agonist inconclusive
COc1ccccc1OCc1nc(C#N)c(N2CC(C)CC(C)C2)o1 (stereo not given)	CRE Fsk mod inconclusive, HEK293 cAMP cs 13µM, TSHR agonist inconclusive
CCOC(=O)C1C(=O)NC(N2CCCCC2)=NC1c1ccccc1 (stereo not given)	none
CC(C)C[C@@H](CC(=O)N[C@@H](CCCN)CC(=O)N[C@@H]1CCCC[C@H]1C(=O)N[C@H](CC(=O)N[C@@H](CCC(=O)O)CC(=O)O)CC(C)C)NC(=O)[C@@H]1CNCC[C@H]1N	none (no result: ERK AVP inh)
O=C(NCCCCN1CCCC1)c1ccc(-n2c(=O)c(=O)[nH]c3ccccc32)cc1	none (no result: Tau filament bind, ERK AVP inh, CRE Fsk mod)
CCN(CC)CCn1c(-c2ccccc2)nc2c(NCc3ccccc3)nc(C)nc21	HEK293 cAMP cs inconclusive, TSHR agonist inconclusive
COc1cccc(Nc2ncc3nc(C)c(=O)n(CCc4ccccc4)c3n2)c1	CRE Fsk mod 5µM, HEK293 cAMP cs inconclusive, TSHR agonist inconclusive
CCc1cccc2c1NC(=O)[C@]21[C@@H]2C(=O)N(Cc3ccccc3)C(=O)[C@@H]2[C@@H]2CCCN21	Tau filament bind 25µM, ERK AVP inh inconclusive, CRE Fsk mod inconclusive
CCOc1ccc(OCC)c(NC(=O)C2CCN(S(=O)(=O)c3cccc4nonc34)CC2)c1	CRE Fsk mod inconclusive
CC(C)CCn1c(Sc2nc3ccccc3s2)nc2c1c(=O)[nH]c(=O)n2C	CRE Fsk mod 10µM
COC(=O)c1ccccc1NC(=O)C1CC(=O)N(c2ccc(F)cc2)C1 (stereo not given)	HEK293 cAMP cs 25.1µM, TSHR agonist inconclusive
N#CC(C(=O)NC1CCCCC1)c1nc2ccccc2nc1N1CCCCC1 (stereo not given)	none
Nc1ncnc2nc(-c3ccc(N4CCOCC4)nc3)cc(-c3cccc(Br)c3)c12	HEK293 cAMP cs inconclusive, TSHR agonist inconclusive (no result: Tau filament bind, CRE Fsk mod)
CCOC(=O)COc1cccc2c(=O)n(CC(=O)NCc3ccc4c(c3)OCO4)ccc12	CRE Fsk mod 13µM (no result: ERK AVP inh)
O=C(O)[C@H]1CCCN(CCC=C(c2ccccc2)c2ccccc2)C1	none
Fc1ccc(Cn2nnc(-c3ccc(CN4CCOCC4)cc3)n2)cc1	none
CC(C)CO/N=C1/[C@H]2O[C@@H]2[C@@H](O)[C@H]2[C@H]1CCn1c(=O)n(-c3ccccc3)c(=O)n12	none (no result: Tau filament bind, CRE Fsk mod)
Cn1c2ccccc2c2ncn(Cc3ccco3)c(=O)c21	CRE Fsk mod 10µM
CCC1Oc2ccc(C)cc2N(CC(=O)NCCC2=CCCCC2)C1=O (stereo not given)	HEK293 cAMP cs 6.3µM, TSHR agonist inconclusive
C=CCn1cnc2c(c1=O)c1nc3ccccc3nc1n2/N=C/c1cccc(OC)c1	Tau filament bind 3.2µM, CRE Fsk mod inconclusive
Cc1ccc(-n2c(C)cc(C(=O)CSc3nncs3)c2C)cc1	HEK293 cAMP cs 25µM, TSHR agonist inconclusive
CC(C)(C)NC[C@H](O)c1cc(O)cc(O)c1	HEK293 cAMP cs 16µM, TSHR agonist inconclusive
OC[C@@H]1O[C@@H](O)[C@H](N=Cc2ccc3c(c2)OCO3)[C@@H](O)[C@@H]1O	none
O=C(CSc1nnc(COc2ccc(Cl)cc2)n1Cc1ccco1)c1ccccc1F	HEK293 cAMP cs 25µM, TSHR agonist inconclusive
Cc1cc(N2CCN(C/C=C/c3ccccc3)CC2)n2ncnc2n1	HEK293 cAMP cs inconclusive, TSHR agonist inconclusive
c1ccc2c(c1)nnn2-c1ncnc2sc3c(c12)CCCC3	CRE Fsk mod inconclusive, HEK293 cAMP cs inconclusive, TSHR agonist inconclusive
CC(=O)N(C[C@@H](C)C(=O)O)c1c(I)cc(I)c(N)c1I	none
CCOC(=O)CNC(=O)CSc1ncnc2c1cnn2-c1ccc(C)cc1	ERK AVP inh 7.9µM
CCSc1sccc1C1C(C#N)=C(N)N(c2cccnc2)C2=C1C(=O)CCC2 (stereo not given)	Tau filament bind inconclusive, ERK AVP inh 32µM
CC(C)=CCC/C(C)=C/CO/N=C1/[C@H]2O[C@@H]2[C@@H](O)[C@H]2[C@H]1CCn1c(=O)n(Cc3cc4c(cc3Cl)OCO4)c(=O)n12	none (no result: Tau filament bind, CRE Fsk mod)
CC(C)CCn1c(SCC(=O)c2ccccc2)nc2c1c(=O)[nH]c(=O)n2C	CRE Fsk mod inconclusive
COCCNC(=O)c1ccccc1NC(=O)COc1ccccc1	none
COc1ccc(C(=O)CSc2nnnn2Cc2ccccc2)cc1	none

High-throughput results: PubChem, National Center for Advancing Translational Sciences (NCATS)
